# In the library only some 19% were active in any assay of this set; here they are far more common.
# TDP1 cell noCPT = qHTS for Inhibitors of human tyrosyl-DNA phosphodiesterase 1 (TDP1): qHTS in cells in absence of CPT; 420,000 tested, 15% active; DT40 Tdp1-/- hTDP1 cells, no CPT, ATP luminescence, 48 h; Potency, µM (series often up to 46.2 µM), without a hit: at the highest dose activity change, negative = growth inhibition, most hits filed as inhibitors; also: potency is read from the fitted curve at half-maximal effect; nearly all actives have a fitted effect of over 55% in size
#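 Growth kinetics read by CellTiter-Glo luminescence after ≥48 hr at 37 °C. Cells: DT40 Tdp1-/- stably carrying human TDP1, 400 per well, compound exposure in the absence of CPT (DMSO vehicle).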
# DT40 TDP1 CPT = growth inhibition of DT40 Tdp1-/-;hTDP1 cells with camptothecin (screen for TDP1 inhibitors) | chicken DT40 Tdp1-/-;hTDP1 cells + 20 nM CPT, ATP luminescence, 48 h | 420,000 tested, 12% active | Potency, µM (doses to about 46.2 µM), without a hit: top-dose activity change, negative = growth inhibition, usual class: inhibitors; also: potency is read from the fitted curve at half-maximal effect; nearly all actives have a fitted effect of over 55% in size
#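 Chicken DT40 Tdp1-/- cells stably complemented with human TDP1 were seeded at 400 cells/well in medium containing 20 nM camptothecin, exposed to pin-transferred compounds, and grown at 37 °C for at least 48 hr. Viability was read as ATP luminescence.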
# HT1080 IDH1KD tx = kills HT-1080 cells with IDH1 knockdown. HT-1080 IDH1 knockdown viability, ATP luminescence, 48 h. Potency, µM (series often up to 46.1 µM), inactives show at the top dose activity, negative = toxicity, hits mostly cytotoxic. 360,000 tested, 2% active. AID 686971;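 also: potency is read from the fitted curve at half-maximal effect; 0% = DMSO wells and -100% = cell-free medium wells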
#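 CellTiter-Glo luminescence after 48 h compound exposure at 37 degrees C of IDH1-knockdown HT-1080 cells in 5% FBS RPMI. %Activity scaled between DMSO wells and cell-free media wells, with curves fitted and assigned curve classes.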
# IL-1B inflam inh = inhibitors of inflammasome signaling (IL-1 beta secretion); THP-1 LPS/ATP IL-1B secretion, AlphaLISA, 16 h; active compounds read low; activity change, % at 57.5 µM; 360,000 tested, 4.7% active; AID 743279; in the data active = activity change below about -50%; inconclusive = mostly about -30% to -49%
#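 THP-1 cells pretreated 1 hr with compounds (up to 57.5 uM final), then stimulated with LPS (250 ng/mL final) plus ATP (1.25 mM final); secreted IL-1B measured by AlphaLISA after 16 hr, decreased signal indicating inhibition.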
# HT1080NT lethal = kills 2HG-producing HT-1080-NT fibrosarcoma cells; HT-1080-NT fibrosarcoma viability, CellTiter-Glo ATP luminescence, 48 h; Potency, µM (titrated, usually from 46.1 µM), without a hit: top-dose activity, negative = less viability, actives largely listed as cytotoxic; 360,000 tested, 1.6% active; AID 686970;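 also: NT is the 2HG producing partner of a matched IDH1 knockdown line; potency is read from the fitted curve at half-maximal effect; 0% = DMSO-treated cells and -100% = media-only wells without cells; nearly all actives have a fitted effect of over 55% in size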
#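 HT-1080-NT; 750 cells/well; 5% FBS RPMI; 48 h compound, 37 degrees C; CellTiter-Glo luminescence; curve fitting and curve-class assignment.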
# Numbers without * were called inactive; ? = inconclusive; . = no result given; [ ] = dose if it differs, or a comment. Unless noted, calls follow the shape of the dose curve; as a rule, active = well fitted curve in the direction sought with a large enough effect; inconclusive = small, poorly fitted or top-dose-only effect, or another doubt; inactive = no such curve, though single readings can be large; an effect the other way counts as inactive or inconclusive. Unless noted, % is scaled to controls: 0 for no effect and ±100 for the full control effect.
SMILES,TDP1 cell noCPT,DT40 TDP1 CPT,HT1080 IDH1KD tx,IL-1B inflam inh,HT1080NT lethal
C=CCNC(=O)c1onc(CSc2ccc(Cl)cc2)c1C(=O)NCC=C,16.4µM*,?,-0.1%,-14.7,-9.4%
CCN(CC)c1ccc(-n2nc3cc(C)c(NC(=O)c4ccccc4C)cc3n2)c(C)c1,20.6µM*,16.4µM*,.,.,.
CC(C)[C@H](NC(=O)OC(C)(C)C)C(=O)N/N=C/c1cccc2nccnc12,?,-14.7%,?,13.7,?
COc1ccccc1C(=O)Nc1nc2nc(C)c(Cc3ccccc3)c(=O)n2[nH]1,-12.0%,-18.2%,.,.,.
COc1ccccc1/C=C/CN1CCCC(CCC(=O)NCc2ccccc2F)C1 (stereo unspecified),20.6µM*,18.4µM*,-20.3%,?,?
COC(=O)c1cccc(-c2ccc(C(c3c(C)[nH][nH]c3=O)c3c(C)[nH][nH]c3=O)o2)c1,23.1µM*,7.31µM*,?,-19.3,?
Cc1sc2nc(SCC(=O)Nc3c(C)n(C)n(-c4ccccc4)c3=O)n(C)c(=O)c2c1C,-29.7%,-25.9%,-7.0%,10.1,-0.5%
CC(C)CSCC1OC(n2cnc3c(N)nccc32)C(O)C1O (stereo unspecified),20.6µM*,?,-10.6%,33.5,-2.6%
CCCCN(C=O)c1c(CC)nc2c(OCCOc3ccccc3)cccn12,20.6µM*,?,-17.0%,-18.3,-17.1%
Nc1nonc1C(=O)NCCNCc1cc(Br)ccc1OCc1ccccc1F,20.6µM*,20.6µM*,-14.0%,-56.1*,-11.2%
C[C@H]1CN([C@@H](C)CO)C(=O)c2cccc(NC(=O)Nc3ccc(C(F)(F)F)cc3)c2O[C@@H]1CN(C)Cc1ccc(Cl)c(Cl)c1,3.66µM*,3.26µM*,?,0.0,?
CC[N+](C)(CC)CCOC(=O)C(O)(c1ccccc1)C1CCCCC1 (stereo unspecified),?,?,19.3%,-55.4*,?
Cc1cccc(-c2ncc(CN3CCCC(CO)(Cc4ccccc4C)C3)cn2)c1 (stereo unspecified),-25.0%,23.1µM*,-15.1%,-3.0,-5.9%
CC(C)C(=O)C1=Cc2cccc([N+](=O)[O-])c2OC1N1CCOCC1 (stereo unspecified),?,?,-7.1%,-59.7*,-4.9%
Cc1ccc(S(=O)(=O)N(C)c2ccc(OCC(=O)Nc3ccc(C(=O)N(C)C)cc3)cc2)cc1C,18.4µM*,?,-0.2%,11.3,0.6%
COc1ccc(NC(=O)CC2C(=O)N(c3ccc(F)cc3)C(=O)N2Cc2ccc3c(c2)OCO3)cc1 (stereo unspecified),?,-18.2%,.,.,.
C[N+](C)(CC#Cc1ccccc1)CC(=O)c1ccccc1,16.4µM*,18.4µM*,-0.3%,-28.1,-3.1%
NS(=O)(=O)c1ccc(NC(=S)N2CCN(c3ccccc3Cl)CC2)cc1,?,?,1.8%,-3.9,4.3%
Cc1ccc(-c2nc3ccc(C)cn3c2Cc2cccc(Cl)c2)cc1,?,?,?,-1.4,?
Cc1cccc(C)c1NC(=O)c1cnccn1,2.3%,2.9%,0.4%,23.3,4.6%
CC1CCC(C(=O)NC(C(=O)N2CCc3ccccc3C2)C(C)C)CC1 (stereo unspecified),?,16.4µM*,-10.1%,8.8,-8.8%
CCOc1ccc(NC(=O)Cn2nnc(C(=O)NCc3ccc4c(c3)OCO4)c2N)cc1,11.0%,-2.4%,?,20.9,?
CCOC(=O)N1CCN(C(=O)CSc2nc3c(cnn3-c3ccccc3)c(=O)[nH]2)CC1,23.1µM*,?,0.6%,53.4,-6.1%
Cc1ccc(SCc2cc(=O)[nH]c(/N=C(\N)Nc3ccccc3Sc3ccccc3)n2)cc1,29.1µM*,?,-6.5%,25.5,-1.7%
COc1ccc(C(=O)Nc2ccc3nc(SCC(=O)N4CCCc5ccccc54)sc3c2)cc1,18.4µM*,9.2µM*,.,.,.
SMILES,TDP1 cell noCPT,DT40 TDP1 CPT,HT1080 IDH1KD tx,IL-1B inflam inh,HT1080NT lethal
Cc1ccc(S(=O)(=O)c2cn(Cc3ccccc3Cl)c3ccc(F)cc3c2=O)cc1,16.4µM*,18.4µM*,.,.,.
Cc1[nH]n(-c2ccccc2)c(=O)c1/C=N/NC(=O)c1cccc(F)c1,4.11µM*,5.17µM*,7.31µM*,72.9,10.3µM*
CCCC[C@@H]1CNC(=S)N1CCCC,-16.3%,?,14.1%,18.2,7.0%
O=C(CNC(=O)c1cccs1)Nc1ccc(N2CCOCC2)cc1,30.4%,-0.9%,6.4%,-5.8,4.1%
COc1cc(/C=C/C(=O)OCC(=O)N2CCCCCC2)cc(OC)c1OC,?,-13.0%,-4.2%,10.2,-7.3%
CCOc1ccc(N(CC(=O)NC2CC3CCC2C3)S(=O)(=O)c2ccccc2)cc1 (stereo unspecified),-19.3%,?,-4.0%,-2.8,-15.8%
CC(=O)Nc1ccc(C(=O)OCC(=O)c2cccc([N+](=O)[O-])c2)cc1,10.8%,-25.1%,10.9%,28.2,6.7%
CC(C)NCCCCOc1ccc(Br)cc1Cl,18.4µM*,23.1µM*,?,-7.1,?
O=C(CCC1CCCCC1)NCCS(=O)(=O)N1CCN(c2ccccc2)CC1,-28.5%,?,-0.4%,-0.4,1.1%
O=C(c1ccc2c(c1)N(Cc1ccccc1F)C(=O)c1ccccc1S2(=O)=O)N1CCCC1,23.1µM*,?,1.4%,10.0,1.1%
CCCCNC(=S)Nc1cccc2cnccc12,23.1µM*,13µM*,-19.5%,2.7,-21.4%
Cc1ccc(S(=O)(=O)N2CCC(=O)N(C(COCc3cccc(C(F)(F)F)c3)Cc3ccccc3)CC2)cc1 (stereo unspecified),20.6µM*,?,-10.3%,33.1,-0.7%
COc1ccccc1C(=O)NCC(=O)NCc1cc(=O)n(C)c(=O)n1C,-2.2%,3.5%,8.8%,12.5,-0.7%
O=C(CCN1CCc2ccccc2C(c2ccccc2)C1)c1ccc2c(c1)OCCO2 (stereo unspecified),3.26µM*,3.26µM*,?,-20.2,?
Cc1c(Cl)cccc1NC(=S)NN1CCOCC1,-5.0%,6.1%,6.0%,23.7,7.9%
O=C(O)C(CCCCNS(=O)(=O)c1ccc(F)cc1)NS(=O)(=O)c1ccc(F)cc1 (stereo unspecified),1.1%,-4.4%,-2.4%,-8.9,-1.0%
COC(=O)CC1C(=O)NCCN1C(=O)c1cc(OC)c(OC)cc1OC (stereo unspecified),-15.0%,-1.6%,0.0%,15.4,11.8%
